TrxR1 inh: qHTS Assay for Inhibitors of Mammalian Selenoprotein Thioredoxin Reductase 1 (TrxR1): qHTS | Potency, µM (highest dose often 114 µM), inactives show top-dose activity change, negative = inhibition, usual class: inhibitors | 390,000 compounds, 1% hits | Thioredoxin reductase 1, cytoplasmic (Rattus norvegicus), O89049 | recombinant rTrxR1, NADPH fluorescence consumption, selenite substrate; also: nearly all actives have a fitted effect of over 65% in size
Target sequence (O89049 whole entry, looked up): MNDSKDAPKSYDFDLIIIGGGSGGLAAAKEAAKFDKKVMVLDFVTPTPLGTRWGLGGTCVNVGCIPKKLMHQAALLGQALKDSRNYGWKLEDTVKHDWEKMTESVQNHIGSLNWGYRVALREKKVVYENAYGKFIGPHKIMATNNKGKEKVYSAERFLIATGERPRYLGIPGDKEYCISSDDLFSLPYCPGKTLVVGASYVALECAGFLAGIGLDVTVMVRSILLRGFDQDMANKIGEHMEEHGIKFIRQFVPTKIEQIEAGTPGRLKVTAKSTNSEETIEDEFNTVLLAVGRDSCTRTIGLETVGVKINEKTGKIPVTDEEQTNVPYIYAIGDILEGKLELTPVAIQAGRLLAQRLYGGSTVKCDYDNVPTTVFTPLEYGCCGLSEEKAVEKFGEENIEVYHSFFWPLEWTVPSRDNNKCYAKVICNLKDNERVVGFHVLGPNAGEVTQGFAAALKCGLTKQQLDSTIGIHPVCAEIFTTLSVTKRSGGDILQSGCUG
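Rat TrxR1 (90 nM in the dispensed reagent) was pre-reduced with 400 uM NADPH for 5 min at room temperature, then incubated with compound for 15 min. After 400 uM selenite was added, NADPH fluorescence (Ex 340/Em 450 nm) was followed for 8 min.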
GALK inh: qHTS Assay for Inhibitors of Human Galactokinase (GALK) | 270,000 compounds, 0.007% hits | Purified GALK, Kinase-Glo residual ATP luminescence | Potency, µM (titrated, usually from 57.5 µM), without a hit: at the highest dose activity change, negative = inhibition, actives largely listed as inhibitors | AID 1868, 2009
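The enzyme phosphorylates galactose (100 uM) using ATP (35 uM); inhibition is detected as higher residual ATP, quantified by bioluminescence after 1 h reaction at room temperature, pH 8.0.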
TrxR1 substrate: qHTS Assay for Substrates of Mammalian Selenoprotein Thioredoxin Reductase 1 (TrxR1): qHTS | 390,000 compounds, 0.01% hits | purified TrxR1 substrate turnover, NADPH consumption readout | Potency, µM (doses to about 114 µM), for the others: at the top dose activity change, negative = substrate turnover | Thioredoxin reductase 1, cytoplasmic (Rattus norvegicus), O89049; also: nearly all actives have a fitted effect of over 50% in size
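Rat TrxR1, dispensed at 90 nM, was prereduced with 400 uM NADPH (final) for 5 min at ~22 deg C, then incubated with compound 15 min before 400 uM selenite. A first-read NADPH fluorescence drop versus no-compound background flagged substrates.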
Eya2 inh: qHTS Assay for Inhibitors of the Phosphatase Activity of Eya2 | Protein phosphatase EYA2 (Homo sapiens), O00167 | recombinant Eya2, OMFP fluorescence dephosphorylation (OMFP is methylfluorescein phosphate) | Potency, µM (highest dose often 76.9 µM), inactives show top-dose activity, negative = inhibition, usual class: inhibitors | 330,000 compounds, 0.006% hits | AID 488837, 2010
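Eya2 (0.2 uM) preincubated 10 min at ambient with compound, then OMFP substrate added at 50 uM; 10 min reaction in 50 mM HEPES pH 7.5, 50 mM NaCl, 5 uM MgCl2, 0.05% BSA, 1 mM DTT. Fluorescence read at Ex 485/Em 525 nm.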
USP2a inh: qHTS Assay for Inhibitors of Ubiquitin-specific Protease USP2a Using CHOP2 as the Reporter. USP2 core, Ub-CHOP2 coupled fluorogenic reporter, 485/531. Potency, µM (top dose mostly 38.3 µM), for inactives: top-dose activity change, negative = inhibition, hits mostly inhibitors. 330,000 compounds, 0.01% hits. AID 463254, 2010;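 also: plate controls were DMSO wells for no effect and full inhibition by NEM control for full effect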
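USP2 core (10nM final) preincubated 30min RT with compound in 20mM Tris-HCl pH 8.0, 2mM CaCl2, 2mM beta-mercaptoethanol, 0.05% CHAPS; 25nM Ub-CHOP2 plus 25nM reporter substrate added, fluorescence (Ex485/Em531) read after 60min.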
RGS4 inh: Inhibitors of Regulator of G Protein Signaling (RGS) 4: qHTS | Transcreener GDP fluorescence polarization, RGS4-accelerated GTP hydrolysis | AID 504845, 2011 | 390,000 compounds, 0.039% hits | Potency, µM (titrated, usually from 114 µM), inactives show top-dose activity change, negative = inhibition, usual class: inhibitors | Regulator of G-protein signaling 4 (Homo sapiens), P49798; also: nearly all actives have a fitted effect of over 75% in size
Target sequence (P49798 whole entry, looked up): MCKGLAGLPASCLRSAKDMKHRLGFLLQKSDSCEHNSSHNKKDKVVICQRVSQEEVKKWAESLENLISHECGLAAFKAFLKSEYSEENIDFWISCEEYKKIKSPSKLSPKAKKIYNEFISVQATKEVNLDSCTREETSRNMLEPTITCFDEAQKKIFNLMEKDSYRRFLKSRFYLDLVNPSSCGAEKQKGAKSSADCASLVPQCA
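MLSMR compounds (23 nl, pin-transferred) preincubated 10 min at room temperature with a 500nM (2x) first reagent, then RGS4 at 900nM (2x) plus Transcreener GDP mix added; fluorescence polarization (620/688 nm) read before and after 90 min at 30 °C.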
Numbers without * were called inactive; i = inactive; ? = inconclusive; . = no result given; ! = not confirmed by another sample; [ ] = dose if it differs, or a comment. The list is not random: actives were taken first. Their share in the collection is about 1%. Calls follow the shape of the dose curve; as a rule, active = well fitted curve in the direction sought with a large enough effect; inconclusive = small, poorly fitted or top-dose-only effect, or another doubt; inactive = no such curve, though single readings can be large; an effect the other way counts as inactive or inconclusive. Unless noted, % is scaled to controls: 0 for no effect and ±100 for the full control effect; potency is read from the fitted curve at half-maximal effect.

SMILES | TrxR1 inh | GALK inh | TrxR1 substrate | Eya2 inh | USP2a inh | RGS4 inh
COc1ccccc1CN1CC(C(=O)NCCc2ccc(C)o2)CCC1=O (stereo not drawn) | 50µM* | -3% | 1% | -9% | 2% | -32%
COc1ccc(C(=O)C2C(=O)C(=O)N(Cc3ccco3)C2c2cccs2)cc1 (stereo not drawn) | 45µM* | . | -14% | . | . | -25%
Cn1cnc([N+](=O)[O-])c1Sc1ncnc2nc[nH]c12 | 25µM* | 1% | 7%[57.1 µM] | 1% | 1% | 3%[56.9 µM]
CCOc1ccc(C2/C(=C(\O)c3ccc4c(c3)OCCO4)C(=O)C(=O)N2CCCN2CCOCC2)cc1OC (stereo not drawn) | 50µM* | -2% | 1% | -1% | 2% | -10%
CN(C)/C=C1/C=C(c2ccccc2)OC1=O | 22µM* | 2% | -3% | 11% | 3% | ?
N#C/C(=C\c1cccc(Cl)c1)C(=O)c1ccccc1 | 11µM* | -15% | 5%[57.1 µM] | 21% | 5% | ?
CCOC(=O)c1c(NC(C)=O)sc2c1CCC(C=NCCCN(CC)CC)=C2Sc1ccccc1 | 3.5µM* | . | 6% | . | . | -23%
O=C(Nc1ccc(OC(F)F)cc1)c1nc(SCc2ccccc2F)ncc1Cl | -3% | . | -4% | . | . | .
Clc1ccc(Cn2c(/C=C/c3ccco3)nc3ccccc32)cc1 | 45µM* | -3% | 13% | -5% | 5% | ?
Cc1ccc(C(=O)CNc2ccc(Br)cc2)cc1 | 24%[57.1 µM] | 2% | 3%[57.1 µM] | 12% | 0% | -7%
CN1CCCc2ccccc21 | -9% | . | 7% | . | . | .
CCCc1cc(NC(=O)CCl)n(-c2ccccc2)n1 | 50µM* | 0% | -1% | 4% | 2% | -20%
O=[N+]([O-])c1ccc(Oc2ccc(S(=O)(=O)Nc3ccccc3)cc2)cc1 | 8%[57.1 µM] | 1% | 13%[57.1 µM] | -7% | -3% | -11%
CCCCCn1c(=O)c2ccccc2n2c(CCl)nnc12 | ? | 5% | -3%[57.1 µM] | -17% | 3% | -8%
CC(=O)SC(C[N+](=O)[O-])c1cn(C(C)=O)c2ccccc12 (stereo not drawn) | 18µM* | -1% | 2% | 4% | -4% | ?
Cc1cc(C)c(S(=O)(=O)NCC23C=CC(O2)C2C(=O)N(c4ccccc4)C(=O)C23)c(C)c1 (stereo not drawn) | 14µM* | -1% | -13% | 9% | 3% | ?
CCn1nc(-c2ccccc2C)nc2c(=O)n(C)c(=O)nc1-2 | ? | . | 14µM* | . | . | -40%
CCN1C(=NCc2cccc(Cl)c2)N[C@@H](c2cccc(C(F)(F)F)c2)C(C(=O)OC)=C1C | 13% | . | -5% | . | . | .
O=C(/C=C/c1ccc(Br)o1)NCc1ccccc1 | 4µM* | 1% | 2% | -19% | 4% | ?
CC1=CC(O)=NS(=O)(=O)O1 | 22% | . | 3% | . | . | .
CC12C=CC3(CN(Cc4ccccc4)C(=O)C3C1C(=O)NCc1ccco1)O2 (stereo not drawn) | 56µM* | -1% | 8% | 19% | 4% | -23%
C=C1C(=O)O[C@@H]2[C@H]3O[C@]3(C)CCC=C(C)CC[C@@H]12 | 17µM*! | . | 18%[57.1 µM] | -6% | . | ?
CCN(CC)CCN(C)c1ccc(/C=C/c2ccnc3ccccc23)cc1 | -4% | . | -3% | . | . | .
CCOC(=O)C(=Cc1ccc(Br)cc1)C(=O)OCC | 25µM* | 1% | -1% | -16% | 0% | ?
CC(C)=NOc1cc(NC(=O)CCl)cc([N+](=O)[O-])c1 | 2.8µM* | . | -17% | -5% | 2% | 5%
SMILES | TrxR1 inh | GALK inh | TrxR1 substrate | Eya2 inh | USP2a inh | RGS4 inh
CCCN1CNc2c(c(=O)[nH]c(=S)n2CCc2ccc(OC)cc2)C1 | -32% | . | -12% | . | . | -14%
Cc1ccc(S(=O)(=O)N2CCN(c3nc(-c4cccs4)cc4ccccc34)CC2)cc1 | 5% | . | 7% | . | . | 9%
O=C(C[N+]12CN3CN(CN(C3)C1)C2)c1ccc(Cl)cc1 | -7% | . | 5%[0.0914 µM] | . | . | .
CCCCCCCCCC[n+]1ccc(/C=C/c2c(C)[nH]c3ccccc23)c2ccccc21 | ? | . | -11% | . | . | .
C=C(C1=CCN(S(=O)C(C)(C)C)[C@H]1CCO)c1ccccc1 (stereo partly drawn) | ? | . | 2% | . | . | 14%
CCOC(=O)c1cc([N+](=O)[O-])c([N+](=O)[O-])cc1NC(C)=O | 3.2µM* | . | -5%[57.1 µM] | 7% | 4% | ?
COc1ccc(C(=O)CCN2CCN(c3ccccc3OC)CC2)cc1 | 14µM* | 2% | 0% | 4% | 5% | ?
CCCc1nnc(NC(=O)c2nc(S(=O)(=O)Cc3ccc(C)cc3)ncc2Cl)s1 | 50µM* | 4% | 5% | 10% | -1% | ?
CC(C)Oc1ccc(CNC(=O)C2CCN(C(=O)N3CCOc4ccc(Cl)cc43)CC2)cc1 | 10% | . | 2% | . | . | -9%
NC(=S)NCCC[C@H](N)C(=O)O | 16%[57.1 µM] | . | 4%[57.1 µM] | 3% | . | 11µM*!
O=C(C[N+]12CCCc3cccc(c31)CCC2)c1ccc2ccccc2c1 | -32% | . | 8% | . | . | .
CCOC(=O)CNC(=O)CSc1nnc(C)c(=O)[nH]1 | 7% | 2% | 4% | 7% | 1% | -9%
CC(C)c1ccc(CN(C(=O)/C=C/c2ccco2)C2CCS(=O)(=O)C2)cc1 (stereo not drawn) | 14µM* | 0% | 0%[57.1 µM] | 3% | 2% | -27%
O=C1ON=C(c2ccc([N+](=O)[O-])cc2)/C1=C/c1ccccc1O | 18µM* | . | 4% | 2% | -2% | ?
COC1=CC(=O)c2ccccc2C1=O | ? | . | -6% | 10% | -1% | 2%
CN(C)c1ccc(C=O)c(O)c1 | -24% | . | -21% | . | . | .
Cn1nc(-c2ccc(Cl)cc2)nc2c(=O)n(C)c(=O)nc1-2 | ? | 1.1µM* | 18µM* | ? | 16% | 5%
CCCN1CCC(=O)N(C(CSc2ccc(OC)cc2)CC(C)C)CC1 (stereo not drawn) | -3% | . | -4% | . | . | 1%
COC(=O)C(CC(C)C)N1CCC(=O)c2ccccc2S1(=O)=O (stereo not drawn) | -36% | 0% | -3% | -9% | 4% | 9%

Assay outcomes as filed in PubChem BioAssay.
